Source: PubChem (National Center for Advancing Translational Sciences (NCATS))
SW480 rerep: induces DNA re-replication in SW480 colon adenocarcinoma cells; 1.8% of 340,000 active; SW480 DNA re-replication, Hoechst DNA content imaging, 48 h; Potency, µM (highest dose often 46.1 µM), for the others: top-dose re-replication activation, actives largely listed as activators; note: % of control where 0% means no effect; nearly all actives have a fitted effect of over 55% in size
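Readout is total intensity of Hoechst-stained nuclei, excited at 405 nm and collected at 500-530 nm. Compound treatment lasted 48 hr at 37 C in 5% CO2 before staining.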
MCF10A rerep: inducers of DNA re-replication in MCF 10A breast cells; MCF 10A DNA re-replication, Hoechst nuclear intensity, 48 h; Potency, µM (series often up to 46.1 µM), for the others: top-dose activity, positive = re-replication, most hits filed as activators; 2.9% of 350,000 active; AID 624296; note: % of control where 0% means no effect; nearly all actives have a fitted effect of over 50% in size
ELG1 repair inh: inhibitors of ELG1-dependent DNA repair in HEK293T cells | HEK293T ELG1-luciferase reporter, luminescence, 16 h; DNA damage induced by 5-fluorouridine | Potency, µM (highest dose often 46.1 µM), for the others: at the top dose activity change, negative = inhibition, most hits filed as inhibitors | 2.3% of 330,000 active; note: % is set by controls: 0 for no effect and ±100 for the full control effect; nearly all actives have a fitted effect of over 55% in size
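DMSO vehicle served as the neutral condition. Each well held 2,000 cells given 5-fluorouridine plus compound; after 16 hr at 37 °C/5% CO2, ONE-Glo was added and luciferase measured 30 min later.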
KB-V1 cytotox: KB-V1 MDR subline cytotoxicity. KB-V1 MDR cells viability, CellTiter-Glo, 72 h. Potency, µM (highest dose often 46.1 µM), hits mostly cytotoxic. 3.4% of 400,000 active; note: % is set by controls: 0 for no effect and ±100 for the full control effect; nearly all actives have a fitted effect of over 60% in size
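Cytotoxicity toward P-gp-expressing KB-V1 cells was determined as loss of CellTiter-Glo luminescence after 72 h at 37 degrees C. Compounds were tested in quantitative HTS format across a concentration range, with curves fitted to normalized data.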
KB-3-1 tox: kills parental KB-3-1 adenocarcinoma cells; AID 1347075; Potency, µM (highest dose often 46.1 µM), hits mostly cytotoxic; KB-3-1 viability, CellTiter-Glo ATP luminescence, 72 h; 1.4% of 400,000 active; note: % is set by controls: 0 for no effect and ±100 for the full control effect; nearly all actives have a fitted effect of over 60% in size
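Cells are dispensed, compounds pinned in, plates held at 37 °C for 72 h, then CellTiter-Glo is added and luminescence read after 10 minutes. Cell line: parental KB-3-1 in phenol-red-free DMEM, 10% FBS.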
Active calls of the source: *; i = inactive; ? = inconclusive; . = no result shown; ! = repeats disagree. In the library only some 8.1% were active in any assay of this set; here they are far more common. Calls come from the whole dose curve; as a rule, active = well fitted curve in the direction sought with a large enough effect; inconclusive = small, poorly fitted or top-dose-only effect, or another doubt; inactive = no such curve, though single readings can be large; an effect the other way counts as inactive or inconclusive. Potency is the fitted concentration of half-maximal effect.

SMILES	SW480 rerep	MCF10A rerep	ELG1 repair inh	KB-V1 cytotox	KB-3-1 tox
CCCNC(=O)c1ccccc1NC(=O)Nc1ccccc1C	?	1%	-13%	?	i
O=C(CSc1nc2ccccc2nc1SCC(=O)N1CCCCC1)N1CCCCC1	2%	19%	16µM*	i	i
O=C(Nc1ccn(Cc2c(F)c(F)cc(F)c2F)n1)c1cccc(Cn2cc([N+](=O)[O-])cn2)c1	-2%	-8%	?	i	i
Cc1ccc(CCNC(=O)c2ccc3c(=O)n(-c4ccccc4)c(=O)[nH]c3c2)cc1	.	.	.	?	i
Nc1ncccc1OCc1cccc(C(F)(F)F)c1	7%	-10%	?	?	?
CC1CCC(NC(=O)C2c3ccccc3C(=O)N2Cc2cccs2)CC1 (centres undefined)	1%	-1%	-1%	3.7µM*	i
CCOc1ccccc1NC(=O)CSc1nccn1-c1ccccc1	0%	0%	-15%	?	i
COc1ccc(-c2c(-c3cc(OC)cc(OC)c3)n(C)c3ccc(-c4ccc5[nH]ccc5c4)cc23)cc1	-1%	?	5%	i	23µM*
O=C1N[C@@H](c2ccccc2)COC(=O)[C@@H](Cc2ccc(F)cc2)CC/C=C/C[C@H]1CC(=O)N(CCO)Cc1ccccc1	?	?	15µM*	i	i
Clc1cccc(-c2nnc(-c3ccccc3)o2)c1	0%	16µM*	?	?	?
COc1ccc(/C=N/NC(=O)c2cccnc2)cc1CN1CCN(c2ccc(F)cc2)CC1	-6%	9%	?	?	i
C=CCn1c(SCC(=O)c2[nH]c(C)c(C(=O)OCC)c2C)nc2scc(-c3ccccc3)c2c1=O	8%	?	-24%	i	i
CCN(CC)C(=O)c1cccc(-c2csc(C(O)c3ccc(OC)cc3)n2)c1 (centres undefined)	.	.	.	18µM*	?
COCCC(=O)N1CCC(Oc2ccc(C(=O)NC3Cc4ccccc4C3)cc2)CC1	2%	13%	-26%	4.1µM*	i
O=[N+]([O-])c1ccc(N2CCC(O)CC2)nc1	-2%	16%	0%	i	i
CCN(C(=S)NC(=O)c1ccccc1Br)C1CCCCC1	0.52µM*	3%	5%	i	i
CCN1C(=O)/C(=C2/Sc3ccc(OC)cc3N2C)SC1=Nc1ccc(OC)cc1	-41%	-33%	23%	i	i
N#Cc1nc(-c2ccc(OCc3ccc(Cl)cc3)cc2)oc1NCc1cccnc1	-3%	11µM*	18%	i	i
COc1cc(C(C(=O)NC2CCCCC2)N(Cc2cccs2)C(=O)Cc2c[nH]c3ccccc23)cc(OC)c1OC (centres undefined)	-8%	7%	15µM*	16µM*	?
COc1ccc(C(=O)CCC(=O)Nc2cccc(Cl)c2)cc1	2%	-2%	-11%	i	i
CCOC(=O)c1ccc(-n2nc(C)cc2C)cc1	-4%	4%	-3%	i	i
CSc1nc(N2CCOCC2)c2c(c1C#N)CC(C)(C)OC2	-8%	4%	?	9.2µM*	?
COCCn1c(=S)[nH]c2cc(C(=O)NCC3CCCO3)ccc2c1=O (centres undefined)	2%	3%	-4%	i	i
O=C(CCCc1nc(-c2ccc(Cl)cc2)no1)N1CCOCC1	-11%	2%	-27%	9.2µM*	?
O=[N+]([O-])c1ccc(/C=N/Nc2nc(N3CCCCC3)nc(N3CCCCC3)n2)cc1	-6%	-1%	-28%	i	i
SMILES	SW480 rerep	MCF10A rerep	ELG1 repair inh	KB-V1 cytotox	KB-3-1 tox
CCOc1ccc(S(=O)(=O)c2c(C(=O)c3ccc(C)cc3)cnc3cc4c(cc23)OCCO4)cc1	0%	3%	-5%	i	i
C=C1CCc2c([nH]c3ccc(OCC(C)C)cc23)C1=O	?	4.6µM*	?	?	?
Cc1ccccc1S(=O)(=O)N1C[C@H]2CON(C)[C@H]2C[C@H]1c1cccc(Oc2ccccc2)c1	8.2µM*	?	.	i	i
COC(=O)[C@]1(Cc2ccccc2)N[C@H](CN(C)C(=O)Nc2ccc(C(F)(F)F)cc2)[C@@H]2C(=O)N(C)C(=O)[C@@H]21	-24%	5%	-1%	i	i
COc1ccc2c(c1)OC[C@H]1[C@H]2N2C(=O)c3ccccc3NC(=O)[C@@]2(C)[C@H]1c1ccccc1	?	83%	-16%	?	21µM*
COc1cc(OC)cc(C(=O)Nc2ccc(N3CCN(C(=O)c4cccs4)CC3)cc2)c1	?	18µM*	15µM*	8.2µM*	7.3µM*
CC1CCCC(C)N1C(=O)CSc1ccc(-c2ccc3c(c2)OCCO3)nn1 (centres undefined)	11%	26%	-4%	i	i
CC(C)Cn1c(N)c(C(=O)COC(=O)c2ccncc2)c(=O)n(C)c1=O	-2%	-2%	?	i	i
COc1ccc(/C=C/C(=O)c2ccc3c4c(cccc24)CC3)cc1	?	18µM*	-8%	?	?
Cc1cc(C)nc(SCC(=O)Nc2ccc(S(=O)(=O)NCCO)cc2)n1	2%	7%	-1%	i	i
CC(=O)Nc1nc(C)c(-c2csc(Nc3cccc([N+](=O)[O-])c3)n2)s1	14%	?	2.9µM*	?	i
COc1ccc(C(C)NC(=O)c2ccc(Br)cc2)cc1OC (centres undefined)	-36%	10%	17%	16µM*	i
CCN(CC)C(=O)c1cccc(-c2csc(C(O)c3ccc(F)c(OC)c3)n2)c1 (centres undefined)	.	.	.	?	i
Cc1cc2cc(CN(Cc3cccs3)C(=S)NCc3ccco3)c(=O)[nH]c2cc1C	1%	-1%	21µM*	i	?
CC1=C([N+](=O)[O-])C(c2cccc(Br)c2)C2=C(N1)c1ccccc1C2=O (centres undefined)	0.65µM*	?	-2%	?	1.6µM*
COC(=O)[C@@]12C[C@@H](CC(=O)NCCC(C)C)C(=O)N(Cc3cccc4ccccc34)C1=CCC(C)(C)C2	.	.	.	21µM*	21µM*
C[C@@H]1CCCCO[C@H](CN(C)C(=O)C2CCCCC2)[C@@H](C)CN([C@H](C)CO)C(=O)c2cc(N(C)C)ccc2O1	.	.	.	i	i
O=c1[nH]c(C2CCN(S(=O)(=O)c3ccc4c(c3)OCCO4)CC2)nc2c1nnn2Cc1ccccc1F	5%	-16%	?	i	i
CCS(=O)(=O)c1ncc(Cl)c(C(=O)Nc2ccc(S(=O)(=O)N(C)c3ccccc3)cc2)n1	10µM*	?	?	?	2.6µM*
C/C(N)=C(/C#N)C(=O)CSc1nc2ccccc2c(=O)n1CCCO	-3%	0%	-2%	i	i
Cc1ccc(C)c(OCCSc2nc3ccccc3n2CC(=O)N2CCOCC2)c1	.	.	.	i	i
Cc1ccccc1CN1C(=O)/C(=C\c2ccc(C(=O)NCCN3CCOCC3)cc2)Sc2ccccc21	?	21µM*	?	i	i
CN(C)c1ccc(C(=O)OCC(=O)Nc2cccc(S(=O)(=O)N3CCCC3)c2)cc1	4%	10%	?	16µM*	i
